Experiment [1] can be described thus: antimalarial activity against Dd2 strain (AID 2302;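 active = growth inhibition above 50% at the single 2 µM test dose, taken to imply half-maximal potency below 2 µM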;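 note: 0% = DMSO untreated growth and 100% = chloroquine plus artemisinin killed control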). The settings on record: P. falciparum Dd2 in RBCs, LDH growth readout, 72 h; at 2 µM; active compounds read high.
Experiment [2] in a line: HepG2 cytotoxicity, primary screen, cytotoxicity control for P. falciparum antimalarial project, cell-based, ATP luminescence (AID 2303;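 active = inhibition above 50%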;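 note: 0% = DMSO wells and 100% = digitonin-killed cells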). As to conditions: HepG2 viability, 24-48 h, at 10 µM, active compounds read high.
Experiment [3] has as its target L-lactate dehydrogenase (Plasmodium falciparum (isolate CDC / Honduras)) (UniProt Q27743). Kind of experiment: PfLDH activity inhibition – cell lysate, 3D7 strain, counter-screen for P. falciparum growth inhibition project (AID 2304).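 Note: 0% = vehicle and 100% = reference inhibitor.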 The settings on record: P. falciparum 3D7 crude extract, LDH APAD/NBT absorbance; at 2 µM; active compounds read high.
Experiment [4] is described as follows: inhibition of 3D7 malaria parasite growth – strain 3D7 (AID 2306).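 Note: 0% = DMSO wells and 100% = chloroquine plus artemisinin control wells.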 The settings on record: P. falciparum 3D7 erythrocytic growth, LDH absorbance, 72 h; at 2 µM; active compounds read high.
In experiment [5] the target is Calcium-dependent protein kinase 1 (Plasmodium falciparum (isolate 3D7)) (UniProt P62344). Kind of experiment: PfCDPK1 kinase inhibitors, biochemical, TCAMS library (AID 1159585; cut-off not given, nearly all actives have IC50 up to about 0.98 µM;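 note: inhibitors leave more ATP so luminescence rises with inhibition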). The settings on record: recombinant PfCDPK1, Kinase-Glo ATP depletion luminescence.
The target of experiment [6] is Plasmodium falciparum protein kinase 6 (PK6, PF3D7_1337100) (UniProt Q8IDW1). The experiment can be described thus: PfPK6 kinase inhibitors, biochemical, TCAMS library (AID 1159586). The settings on record: recombinant PfPK6, Kinase-Glo ATP depletion luminescence. For orientation: Kinase-Glo reads ATP consumption through a luciferase reaction.
Experiment [7] deals with Protein kinase 7 (PK7), Plasmodium falciparum 3D7 (PF3D7_0213400) (UniProt Q7YTF7). The experiment can be described thus: inhibition of Plasmodium PK7 catalytic activity – biochemical, TCAMS antimalarial set, Kinase-Glo luminescence (AID 1159587). As to conditions: recombinant PfPK7, Kinase-Glo ATP depletion luminescence.
The target of experiment [8] is Calcium-dependent protein kinase 4 (Plasmodium falciparum (isolate 3D7)) (UniProt Q8IBS5). Kind of experiment: PfCDPK4 kinase inhibitors, biochemical, TCAMS library (AID 1159588; cut-off not given, nearly all actives have IC50 up to about 0.91 µM). The settings on record: recombinant PfCDPK4, Kinase-Glo ATP depletion luminescence.

Structures are written as SMILES. A number with no mark means an inactive call. For some of these results: Potency and affinity values are given separately. Active and inactive are the calls of the source. Unless noted, the rule behind the calls is not given here.

From PubChem BioAssay come the findings set out here.

Broadly, the inhibition is the change of the read-out against control, counted positive when it falls.

Sequence of L-lactate dehydrogenase (Plasmodium falciparum (isolate CDC / Honduras)) (Q27743 whole entry, looked up): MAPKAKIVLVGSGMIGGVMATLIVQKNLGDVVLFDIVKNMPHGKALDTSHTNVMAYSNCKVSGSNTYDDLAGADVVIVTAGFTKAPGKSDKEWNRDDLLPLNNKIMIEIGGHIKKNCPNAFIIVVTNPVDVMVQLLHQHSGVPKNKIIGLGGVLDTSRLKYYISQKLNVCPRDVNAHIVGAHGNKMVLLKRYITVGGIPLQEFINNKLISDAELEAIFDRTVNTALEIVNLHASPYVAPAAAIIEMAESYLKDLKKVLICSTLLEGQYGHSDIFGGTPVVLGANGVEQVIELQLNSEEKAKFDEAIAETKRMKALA
Sequence of Protein kinase 7 (PK7), Plasmodium falciparum 3D7 (PF3D7_0213400) (Q7YTF7 1-343): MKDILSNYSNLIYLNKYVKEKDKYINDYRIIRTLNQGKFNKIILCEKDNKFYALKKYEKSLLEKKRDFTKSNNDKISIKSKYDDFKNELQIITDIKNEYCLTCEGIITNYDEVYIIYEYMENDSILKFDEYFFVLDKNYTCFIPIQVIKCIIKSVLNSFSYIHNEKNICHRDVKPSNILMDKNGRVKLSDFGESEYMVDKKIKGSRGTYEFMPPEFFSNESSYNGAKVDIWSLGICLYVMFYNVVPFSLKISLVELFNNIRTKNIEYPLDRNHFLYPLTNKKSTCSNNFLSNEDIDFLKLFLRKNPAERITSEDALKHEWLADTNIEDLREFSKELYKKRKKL
Sequence of Calcium-dependent protein kinase 1 (Plasmodium falciparum (isolate 3D7)) (P62344 whole entry, looked up): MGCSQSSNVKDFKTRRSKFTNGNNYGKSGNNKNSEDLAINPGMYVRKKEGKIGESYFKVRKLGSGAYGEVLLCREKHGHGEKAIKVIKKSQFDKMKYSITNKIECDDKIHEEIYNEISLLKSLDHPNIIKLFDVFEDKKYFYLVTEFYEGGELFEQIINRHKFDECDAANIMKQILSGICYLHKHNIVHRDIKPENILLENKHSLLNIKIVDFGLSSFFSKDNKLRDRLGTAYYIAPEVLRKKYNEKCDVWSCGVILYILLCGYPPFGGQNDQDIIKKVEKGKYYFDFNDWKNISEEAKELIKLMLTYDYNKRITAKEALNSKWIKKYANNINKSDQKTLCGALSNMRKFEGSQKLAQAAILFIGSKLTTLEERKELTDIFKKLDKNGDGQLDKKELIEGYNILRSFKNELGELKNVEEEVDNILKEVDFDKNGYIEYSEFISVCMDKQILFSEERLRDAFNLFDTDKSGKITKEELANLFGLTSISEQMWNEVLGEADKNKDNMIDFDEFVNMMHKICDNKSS
Sequence of Plasmodium falciparum protein kinase 6 (PK6, PF3D7_1337100) (Q8IDW1 1-305): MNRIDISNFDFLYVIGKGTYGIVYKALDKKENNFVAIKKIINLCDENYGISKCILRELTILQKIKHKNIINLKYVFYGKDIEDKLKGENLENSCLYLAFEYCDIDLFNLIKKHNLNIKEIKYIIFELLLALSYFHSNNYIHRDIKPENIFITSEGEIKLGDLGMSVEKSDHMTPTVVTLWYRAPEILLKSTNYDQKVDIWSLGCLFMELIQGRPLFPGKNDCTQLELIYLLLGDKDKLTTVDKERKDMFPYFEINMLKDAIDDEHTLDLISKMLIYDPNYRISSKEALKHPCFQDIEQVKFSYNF
Sequence of Calcium-dependent protein kinase 4 (Plasmodium falciparum (isolate 3D7)) (Q8IBS5 whole entry, looked up): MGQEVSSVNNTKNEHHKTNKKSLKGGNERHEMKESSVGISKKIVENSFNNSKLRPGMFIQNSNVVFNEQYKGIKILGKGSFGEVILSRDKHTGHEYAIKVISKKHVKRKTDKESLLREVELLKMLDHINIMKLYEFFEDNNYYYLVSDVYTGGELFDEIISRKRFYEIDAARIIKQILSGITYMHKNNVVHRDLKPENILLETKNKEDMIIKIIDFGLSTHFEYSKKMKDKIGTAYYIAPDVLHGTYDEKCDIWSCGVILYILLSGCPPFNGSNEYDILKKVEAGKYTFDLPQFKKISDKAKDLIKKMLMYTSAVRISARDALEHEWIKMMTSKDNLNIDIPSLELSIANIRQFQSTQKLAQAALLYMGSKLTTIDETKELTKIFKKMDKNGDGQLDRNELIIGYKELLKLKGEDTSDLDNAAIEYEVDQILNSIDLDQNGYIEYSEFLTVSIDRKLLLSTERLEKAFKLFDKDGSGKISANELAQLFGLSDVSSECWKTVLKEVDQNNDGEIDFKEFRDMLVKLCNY

Consider `CCN(CC)CCCSc1ccc(-c2ccc(SCCCN(CC)CC)cc2)cc1`, for which the growth inhibition was 30% in experiment [1] and 87% (active) in experiment [4]. Further, the inhibition in experiment [2] is 38%; in experiment [3], -8%. Also, the result in experiment [5], in experiment [6], in experiment [7] and in experiment [8] was inactive.
In the case of `CCCCOP(=O)(COc1ccc(CCN(CC(O)COc2cccc3[nH]c4ccccc4c23)CC(O)COc2cccc3[nH]c4ccccc4c23)cc1)C1CCCCC1` (stereo not given), the growth inhibition in experiment [1] was 92% (active); in experiment [4] it was 89% (active). The values for the inhibition in experiment [2] and in experiment [3] were 7% and 4%, respectively. For the same compound, the outcome in experiment [5], in experiment [6], in experiment [7] and in experiment [8] was inactive.
Turning to `Nc1cccc(CNCc2cccc(-c3ccc(-c4nc5ccccc5[nH]4)cc3)c2)c1`, the growth inhibition in experiment [1] was 92% (active); in experiment [4] it was 101% (active). Moreover, the inhibition in experiment [2] was -1%; in experiment [3], -2%. Besides, the outcome in experiment [5], in experiment [6], in experiment [7] and in experiment [8] was inactive.
`COc1cccc(-c2nc3c(N4CCN(c5ccncc5)CC4)cccc3n2CC2CCCCCN2)n1` (stereo not given): the figures for the growth inhibition in experiment [1] and in experiment [4] were 31% and 91% (active), respectively. In addition, the inhibition in experiment [2] was 12%; in experiment [3], 3%. Also, the result in experiment [5], in experiment [6], in experiment [7] and in experiment [8] was inactive.
As to `Cc1cc(C(=O)Nc2ccc(-c3nc4ccccc4[nH]3)cc2)ccc1[N+](=O)[O-]`, the growth inhibition in experiment [1] is 47%; in experiment [4] it was 101% (active). Moreover, the inhibition in experiment [2] is 55% (active); in experiment [3] it was 1%. The result in experiment [5], in experiment [6], in experiment [7] and in experiment [8] was inactive.
For the compound `CCNc1cc(C(=O)N[C@@H](Cc2ccccc2)[C@H](O)CNC2CCSCC2)cc(N2CCCC2=O)c1`, the growth inhibition in experiment [1] is 98% (active); in experiment [4], 99% (active). Moreover, the inhibition is 0% in experiment [2] and -1% in experiment [3]. For the same compound, the outcome in experiment [5], in experiment [6], in experiment [7] and in experiment [8] was inactive.
On to `O=C(Nc1cccc(CN2CCCN(Cc3ccc(O)cc3)CC2)c1)c1cccc(C(F)(F)F)c1`, for which the growth inhibition is 71% (active) in experiment [1] and 101% (active) in experiment [4]. Further, the inhibition in experiment [2] was 9%; in experiment [3], 3%. Also, the result in experiment [5], in experiment [6], in experiment [7] and in experiment [8] was inactive.
For `CC(C)Oc1cccc(-c2ccc(C(=O)NCC3CCCN(Cc4cccc(C(F)(F)F)c4)C3)s2)c1` (stereo not given), the growth inhibition in experiment [1] is 28%; in experiment [4], 91% (active). Moreover, the inhibition in experiment [2] was 10%; in experiment [3] it was -2%. Moreover, the result in experiment [5], in experiment [6], in experiment [7] and in experiment [8] was inactive.
Take `FC(F)(F)c1ccc2nc(-c3ccc(-c4cccc(CNCCN5CCNCC5)c4)s3)[nH]c2c1`: the growth inhibition in experiment [1] was 39%; in experiment [4], 91% (active). Besides, the inhibition was 22% in experiment [2] and 5% in experiment [3]. For the same compound, the outcome in experiment [5], in experiment [6], in experiment [7] and in experiment [8] was inactive.
In the case of `COc1cc(Cc2cnc(N)nc2N)c2ccsc2c1OC`, the growth inhibition is 4% in experiment [1] and 92% (active) in experiment [4]. The inhibition is 5% in experiment [2] and 0% in experiment [3]. Moreover, the outcome in experiment [5], in experiment [6], in experiment [7] and in experiment [8] was inactive.
For `CC(C)CCN1CCCN(Cc2cccc(NC(=O)c3cc4ccccc4s3)c2)CC1`, the values for the growth inhibition in experiment [1] and in experiment [4] were 8% and 96% (active), respectively. For the same compound, the inhibition in experiment [2] was 34%; in experiment [3], 1%. The outcome in experiment [5], in experiment [6], in experiment [7] and in experiment [8] was inactive.
`COc1cccc(OC)c1C(=O)N1CCC2(CC1)C(=O)N(CC(=O)NC1CCCCC1)CN2c1ccccc1`: the growth inhibition in experiment [1] is 91% (active); in experiment [4] it was 92% (active). For the same compound, the inhibition is 16% in experiment [2] and 5% in experiment [3]. In addition, the outcome in experiment [5], in experiment [6], in experiment [7] and in experiment [8] was inactive.
`O=C(N[C@@H](Cc1ccccc1)C(=O)NCCN1CCCCC1)c1ccc(O)c(-c2ccc(Cl)c(Cl)c2)c1`: the growth inhibition in experiment [1] is 97% (active); in experiment [4], 99% (active). The inhibition in experiment [2] was 6%; in experiment [3], -3%. For the same compound, the result in experiment [5], in experiment [6], in experiment [7] and in experiment [8] was inactive.
On to `Oc1ccc2nc(NCCCc3ccccc3)nc(NCCc3ccccc3)c2c1`, for which the growth inhibition in experiment [1] is 88% (active); in experiment [4], 99% (active). Besides, the figures for the inhibition in experiment [2] and in experiment [3] were 31% and -3%, respectively. In addition, the result in experiment [5], in experiment [6], in experiment [7] and in experiment [8] was inactive.
`Cc1ccc(NC(=O)c2ccc3ncccc3c2)cc1OC1CCN(C(C)C)C1` (stereo not given): the growth inhibition in experiment [1] is 37%; in experiment [4], 95% (active). In addition, the inhibition in experiment [2] is 12%; in experiment [3], 1%. Also, the outcome in experiment [5], in experiment [6], in experiment [7] and in experiment [8] was inactive.
As for `Cc1cccc(C(=O)NC(NC(=S)Nc2ccc([N+](=O)[O-])cc2)C(Cl)(Cl)Cl)c1` (stereo not given), the growth inhibition in experiment [1] was 66% (active); in experiment [4] it was 96% (active). The figures for the inhibition in experiment [2] and in experiment [3] were 14% and -2%, respectively. Also, the outcome in experiment [5], in experiment [6], in experiment [7] and in experiment [8] was inactive.
With `Nc1nc(N)c2c(Cc3ccccc3)cccc2n1`, the growth inhibition in experiment [1] was 3%; in experiment [4] it was 94% (active). In addition, the inhibition in experiment [2] is 68% (active); in experiment [3], -7%. The outcome in experiment [5], in experiment [6], in experiment [7] and in experiment [8] was inactive.
As to `CN(C)Cc1cccc(-c2cnc(N)c(-c3nc4ccc(S(C)(=O)=O)cc4[nH]3)c2)c1`, the growth inhibition is 61% (active) in experiment [1] and 100% (active) in experiment [4]. Moreover, the inhibition was 27% in experiment [2] and -2% in experiment [3]. In addition, the result in experiment [5], in experiment [6], in experiment [7] and in experiment [8] was inactive.
For the compound `CCN1CCN(c2cc(C)c3cc(NC(=O)c4cccc(C(F)(F)F)c4)ccc3n2)CC1`, the values for the growth inhibition in experiment [1] and in experiment [4] were 85% (active) and 101% (active), respectively. The inhibition in experiment [2] is 24%; in experiment [3], 0%. Moreover, the result in experiment [5], in experiment [6], in experiment [7] and in experiment [8] was inactive.
`Cn1cccc1CCNCc1ccc(-c2cccc(-c3nc4ccc(F)cc4[nH]3)c2)cc1`: the growth inhibition in experiment [1] is 43%; in experiment [4] it was 93% (active). Besides, the inhibition in experiment [2] is -2%; in experiment [3] it was 1%. For the same compound, the outcome in experiment [5], in experiment [6], in experiment [7] and in experiment [8] was inactive.
